The record followed here is PubChem BioAssay (NCI).

Test in all cases: NCI-60 one-dose screen, 48 h (100 = growth as untreated, 0 = no growth, -100 = all killed)
Holding throughout (conditions): 10 µM unless noted

Assay [1] concerns SR leukemia.
In assay [2] the test system is RPMI-8226 leukemia.
The subject of assay [3] is OVCAR-8 ovarian.
The test system of assay [4] is OVCAR-5 ovarian.
Assay [5] concerns OVCAR-4 ovarian.
For assay [6], the system named is SK-OV-3 ovarian.
In assay [7] the test system is IGROV1 ovarian.
Assay [8] relates to HS 578T breast.
In assay [9] the test system is NCI/ADR-RES ovarian.
The test system of assay [10] is T-47D breast.
Assay [11] concerns BT-549 breast.
Assay [12] deals with MDA-MB-435 melanoma.
Assay [13] concerns SW-620 colon.
Assay [14] has as its system MCF7 breast.
In assay [15] the test system is HCT-116 colon.
The subject of assay [16] is HCC-2998 colon.
Assay [17] has as its system KM12 colon.

Compounds without any hit were thinned out: in the full panel of roughly 83,000, 20% have a hit.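 Activity criterion: percent growth below 10, measured after cells in 96-well plates were exposed to a single compound concentration for 48 hours.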 Values without a mark were called inactive. Active and inactive are the calls of the source.

As to `COc1ccc(OC)c(-c2nc(SCC(=O)c3ccc(Br)cc3)nc(Nc3ccc(S(N)(=O)=O)cc3)c2C#N)c1`, the growth in assay [1] is 13.9%; in [2], 51.2%; in assay [3], 62.8%; in assay [4], 73.3%; in [5], 57.3%; in [6], 79.9%. In addition, the growth in assay [7] was 54.7%; in assay [8], 13.4%; in [9], 74.4%; in [10] it was 71.1%; in assay [11], 49.4%; in assay [12], -18.6% (active). The growth in assay [13] was 36%; in assay [14], 28.9%; in assay [15], 15.4%; in assay [16], 70.9%; in assay [17], 20.9%.
Take `CC[C@@H](CO)Nc1ccc2ncc(C#Cc3cncc(C(=O)Nc4ccc(CN5CCN(C)CC5)c(C(F)(F)F)c4)c3)n2n1`: the growth was -24.4% (active) in [1]; -34.5% (active) in assay [2]; -57.6% (active) in assay [3]; -14% (active) in assay [4]; -44.1% (active) in assay [5]; -40% (active) in [6]. The growth in assay [7] was -25.4% (active); in [8], -41.5% (active); in [9], 55.1%; in assay [10], -75.8% (active); in assay [11], -91.7% (active); in assay [12] it was -88% (active). Further, the growth in [13] is -44.8% (active); in assay [14] it was -69.6% (active); in assay [15], -92.5% (active); in assay [16], -43.2% (active); in assay [17], -34.1% (active).
As to `COc1cc(-c2nc3sccn3c2-c2ccnc(S(C)(=O)=O)n2)ccc1F`, the growth is 86.3% in assay [1]; 91.9% in assay [2]; 98.3% in [3]; 98.3% in assay [4]; 98.2% in assay [5]; 113% in assay [6]. The growth was 98.1% in [7]; 101% in [8]; 95.7% in [9]; 97.9% in assay [10]; 92.2% in [11]; 91.5% in assay [12]. Besides, the growth in assay [13] was 99%; in assay [14], 84.1%; in assay [15], 103%; in assay [16] it was 100%; in [17], 102%.
For `CCc1cccc2c3c(sc12)C(c1ccc(OC)cc1)C(C#N)=C(/N=C/c1ccc(Cl)cc1)O3` (stereo not drawn), the growth was 1.27% (active) in [1]; 10.9% in [2]; 21.8% in assay [3]; 45.7% in assay [4]; 73.9% in assay [5]; 40.4% in [6]. Besides, the growth in assay [7] was 42.6%; in assay [8] it was -7.21% (active); in assay [9], 0.0091% (active); in assay [10], 12.9%; in assay [11], 29.8%; in assay [12] it was -47.2% (active). The growth is 39.4% in [13]; 19.3% in assay [14]; 13% in assay [15]; 20% in assay [16]; 22.7% in [17].
Consider `CCNC(=O)N1CCc2cc(OC)c(OCCc3ccc(OC)c(N)c3)cc2C1c1ccc(C)cc1C` (stereo not drawn), for which the growth in [1] is 15.3%; in assay [2] it was 20.1%; in [3] it was 24.4%; in assay [4], 33.5%; in assay [5], 57.6%; in [6], 52.8%. In addition, the growth in [7] was 21.4%; in assay [8] it was 11.7%; in assay [9] it was 17.9%; in assay [10] it was 65.8%; in [11] it was -10.9% (active); in [12] it was 13.4%. For the same molecule, the growth in [13] was 23.2%; in assay [14], 17.2%; in [15], 9.82% (active); in assay [16], 20.6%; in assay [17], 12.5%.
For `N#Cc1c(Nc2ccccc2)nn2c(-c3ccc([N+](=O)[O-])cc3)ccnc12`, the growth in assay [1] is 103%; in assay [2] it was 94.1%; in assay [3], 99.9%; in assay [4], 99.6%; in assay [5], 108%; in assay [6] it was 111%. The growth is 100% in [7]; 102% in assay [8]; 101% in [9]; 110% in assay [10]; 99.5% in [11]; 97.4% in assay [12]. Moreover, the growth in assay [13] is 103%; in assay [14], 93.2%; in assay [15], 99.3%; in assay [16] it was 106%; in assay [17], 102%.
With `CC(=O)N1C(=S)NC(=O)C1CC(C)C` (stereo not drawn), the growth in assay [1] was 101%; in [2], 99%; in assay [3], 103%; in assay [4], 100%; in assay [5], 99.5%; in assay [6], 101%. Moreover, the growth is 104% in [7]; 110% in assay [8]; 105% in assay [9]; 100% in [10]; 115% in [11]; 103% in [12]. In addition, the growth is 102% in [13]; 97.7% in [14]; 106% in assay [15]; 108% in assay [16]; 101% in assay [17].
Consider `COC(=O)c1ccc(NC2=C/C(=N/S(=O)(=O)c3ccc(C(=O)O)cc3)c3ccccc3C2=O)cc1`, for which the growth is 0.0887% (active) in assay [1]; 2.88% (active) in [2]; 9.15% (active) in [3]; 18.8% in assay [4]; -56.5% (active) in assay [5]; 106% in assay [6]. The growth in [7] is 11.3%; in assay [8] it was -13.6% (active); in assay [9], 4.23% (active); in assay [10] it was 4.9% (active); in assay [11], 84.2%; in [12], -93.1% (active). In addition, the growth in assay [13] was -30% (active); in assay [14], -58.2% (active); in [15], 5.32% (active); in assay [16] it was 105%; in assay [17], 51.1%.
Consider `COc1ccc([C@H]2c3[nH]c4ccccc4c3C[C@H]3C(=O)N(C4CCN(Cc5c(Cl)cccc5Cl)CC4)CC(=O)N23)c(OC)c1`, for which the growth was 85% in assay [1]; 89.9% in [2]; 97.5% in [3]; 96.7% in assay [4]; 97.2% in [5]; 117% in assay [6]. The growth in assay [7] is 78.9%; in assay [8] it was 88.4%; in assay [9], 90.5%; in assay [10] it was 83.6%; in assay [11], 119%; in assay [12] it was 102%. The growth in assay [13] was 95.4%; in assay [14], 84.3%; in assay [15] it was 92.6%; in assay [16], 113%; in [17] it was 96.8%.
